High-throughput results deposited in PubChem by several laboratories.
This is a sample that favours compounds with a hit; in the whole collection about 4.5% have one here.
PfHsp90 yeast 2 – inhibits growth of yeast expressing Plasmodium falciparum Hsp90. S. cerevisiae expressing PfHsp90, BacTiter-Glo ATP, 48 h; yeast lacking PDR1 and PDR3 efflux regulators. inhibition, % at 9.4 µM. hit rate 0.32% among 310,000. AID 504621;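 active = every replicate shows inhibition above about 80%, whatever the replicate mean, limit read from the data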
tim23-1 inh – inhibits growth of tim23-1 mutant yeast; hit rate 1.3% among 330,000; inhibition, % at 20 µM; S. cerevisiae tim23-1 growth, BacTiter-Glo luminescence, 24 h;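 active = growth inhibition of the mutant yeast at or above 50%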;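 also: temperature-sensitive mutant grown at 25 °C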
SKKanGAS inh – inhibitors of SKKanGAS S. pyogenes growth in kanamycin (SK-promoter or general growth effect); AID 1662; inhibition, % at 7.5 µM; hit rate 1.3% among 300,000; BacTiter-Glo, 6 h;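 active = mean replicate score, as percent of positive control median, at least 50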;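 also: strain carries kanamycin resistance gene driven by streptokinase promoter and grows in 40 µg/ml kanamycin; loss of luminescence reflects streptokinase promoter inhibition or plain growth inhibition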
NLRP3 yeast inh – blocks the NALP3 inflammasome reconstituted in yeast; hit rate 0.39% among 330,000; AID 2825; inhibition, % at 10 µM; Yeast reconstituted NLRP3/ASC/caspase-1, beta-gal luminescence, 24 h;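 active = inhibition of 50% or more; inactive = inhibition below 50%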
TIM10 inh – inhibits growth of TIM10 yeast strain; hit rate 1.4% among 330,000; S. cerevisiae TIM10 strain growth, BacTiter-Glo luminescence, 24 h; inhibition, % at 10 µM;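 active = inhibition of 40% or more at the single tested concentration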;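 also: wild-type TIM10 isogenic control strain grown at permissive 25 °C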
tim10-1 inh – inhibits growth of tim10-1 mutant yeast; inhibition, % at 20 µM; hit rate 2.2% among 330,000; S. cerevisiae tim10-1 ts strain growth, BacTiter-Glo, 24 h;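 active = inhibition of at least 40%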;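 also: mutant grown at 25 °C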
tim10-1 confirm – confirmation of tim10-1 mutant yeast growth inhibitors. shares compounds with tim10-1 inh. S. cerevisiae tim10-1 ts strain growth, BacTiter-Glo, 24 h. inhibition, % at 20 µM. hit rate 56% among 7,400. AID 463213;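 active = inhibition of yeast growth at or above a set limit in either of two repeat tests at 20 µM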;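 also: tim10-1 mutant grown at permissive 25 °C to find synthetic lethal compounds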
Each line names hits and unclear results; the compound was inactive in the other large screens (follow-up assays come after a bar, where shown).

O=C(/C=C/NNC(=O)c1ccccc1O)c1ccccc1	none
CCCCCCOc1ccc(N2C(=O)CC(N3CCN(CCN=CC4=C(O)CC(C)(C)CC4=O)CC3)C2=O)cc1 (centres undefined)	none
Nc1nnc(-c2cc3ccccc3oc2=O)s1	none
CCC(C)c1ccc(NC(=S)Nc2ccc(OC)c(OC)c2)cc1 (centres undefined)	tim10-1 inh 44 | tim10-1 confirm 32
Cc1cccc(NC(=S)Nc2cccc3ccccc23)c1	tim10-1 inh 45.2 | tim10-1 confirm inactive
O=S(=O)(CCNC1CC1)NC1CCCCC1	none (no result: tim23-1 inh, SKKanGAS inh, NLRP3 yeast inh, TIM10 inh, tim10-1 inh)
CC(=O)c1c(C(C)=O)c(C)n(NC(=O)c2ccccc2O)c1C	none
CC(=O)c1ccc(NS(=O)(=O)c2ccc3c(c2)N(C)CCO3)cc1	none
Brc1ccc(C2Nc3cccc4cccc(c34)N2)o1	tim10-1 inh 42 | tim10-1 confirm 29
C=CC[n+]1c(/C=C/c2ccc(OC(C)=O)c(OC)c2)ccc2ccccc21	tim10-1 inh 56.9 | tim10-1 confirm 38.2
CCOc1cccc(-c2nn3c(-c4ccco4)nnc3s2)c1	tim10-1 inh 42 | tim10-1 confirm inactive
Cc1ccc(C(=O)O/N=C(\N)c2ccccn2)c(C)c1	tim10-1 inh 54 | tim10-1 confirm 63
O=S(=O)(Nc1cccc2ncccc12)c1cccc(C(F)(F)F)c1	none (no result: SKKanGAS inh)
CC1=NOC(=O)/C1=C/c1ccc2c(c1)OCO2	none
Cn1ncc(Br)c1C(=O)NC1CCCCCC1	none
COc1ccc(-n2c(=S)[nH]c3ccccc3c2=S)cc1	none
CCCCCCc1cc2cc(C(N)=O)c(=N)oc2cc1O	tim10-1 inh 42 (no result: PfHsp90 yeast 2) | tim10-1 confirm inactive
Cc1c(C(=O)n2cnc3ccccc32)cccc1[N+](=O)[O-]	none
O=C(CCCOc1ccc(Cl)cc1Cl)n1nnc2ccccc21	tim10-1 inh 54 | tim10-1 confirm 39
Cc1ccc(C)c(NC(=S)N/N=C2\CCc3ccccc32)c1	SKKanGAS inh inconclusive
O=C1N=C(N2CCOCC2)S/C1=C1\C(=O)N(Cc2ccccc2)c2ccccc21	none
C=CCOC(=O)C1=C(C)N=C2SCCC(=O)N2C1/C=C/c1ccccc1 (centres undefined)	tim10-1 inh 42 (no result: PfHsp90 yeast 2) | tim10-1 confirm inactive
CC(C)c1ccc(S(=O)(=O)N2CCN(CC(=O)c3ccc(O)c(O)c3)CC2)cc1	tim10-1 inh 50 | tim10-1 confirm inactive
C/C(=N\NC(=O)CNC(=O)c1cccs1)c1ccc(Cl)c(Cl)c1	tim10-1 inh 51 | tim10-1 confirm inactive
COc1ccccc1N(C)S(=O)(=O)c1ccc(C(=O)Nc2ccc(N3CCOCC3)cc2)cc1	tim10-1 inh 47 | tim10-1 confirm 33
CC(C)CCC[C@@H](C)[C@H]1CC[C@H]2[C@@H]3C(=O)C=C4C[C@@H](O)CC[C@]4(C)[C@H]3CC[C@]12C	none
CN(CC(=O)Nc1c(Cl)cccc1Cl)C(=O)c1ccccc1Cc1ccccc1	none
CC(C)C[C@H]1CNC(=O)C(=O)N1CC1CCN(CCc2ccc(-c3ccccc3)cc2)CC1	none (no result: tim23-1 inh, SKKanGAS inh, NLRP3 yeast inh, TIM10 inh, tim10-1 inh)
CCc1cc2c3c(c(=O)oc2cc1O)CCCC3	tim10-1 inh 41 | tim10-1 confirm inactive
Cc1cc(NC(=S)Nc2ccccc2)ccc1Br	tim10-1 inh 41.3 | tim10-1 confirm inactive
Cc1occc1-c1nnc(SCC(=O)Nc2ccccc2N2CCCCC2)n1C	tim10-1 inh 46.7 | tim10-1 confirm inactive
CCOC(=O)c1cc(CC)sc1NC(=O)c1cc(OCC)c(OCC)c(OCC)c1	none (no result: PfHsp90 yeast 2)
COc1ccc(-c2nnc(SCC(=O)N3CCc4ccccc4C3)o2)cc1	tim10-1 inh 43 | tim10-1 confirm inactive
COc1ccc(N2C(=O)CC(Sc3nc4ccccc4s3)C2=O)cc1 (centres undefined)	tim10-1 inh 41 | tim10-1 confirm 33
S=C(NCc1ccco1)N1CCN(c2ccc(Cl)cc2)CC1	tim10-1 inh 49 | tim10-1 confirm inactive
O=C(COc1ccc(Cl)cc1)NCCNC(=O)c1cnccn1	none
CCc1nc2ccc(C(=O)NCc3ccc(C)o3)cc2nc1CC	tim10-1 inh 49 | tim10-1 confirm inactive
COc1ccc(-c2ncncc2-c2ccc(OC)c(OC)c2)c(O)c1	none
C=C1[C@@H](O)[C@H](CC(C)C)N(Cc2ccccc2Br)S1(=O)=O	none (no result: tim23-1 inh, SKKanGAS inh, NLRP3 yeast inh, TIM10 inh, tim10-1 inh)
CC(C)(OC(=O)c1ccc(C#N)cc1)c1cc2ccccc2c(=O)o1	none (no result: SKKanGAS inh)
COc1ccc(N2C(=O)CC(Sc3n[nH]c(-c4cccc(C)c4)n3)C2=O)cc1 (centres undefined)	none (no result: PfHsp90 yeast 2)
CC1CCN(S(=O)(=O)c2ccc3ccccc3c2)CC1	tim10-1 inh 44 | tim10-1 confirm 31
CCc1nc2ccc(C(=O)N3CCN(c4cccc(C(F)(F)F)c4)CC3)cc2nc1CC	tim10-1 inh 42 | tim10-1 confirm inactive
CCc1ccc(OCC(=O)Nc2ccc(N3CCN(C(=O)c4ccccc4)CC3)cc2)cc1	none
Cc1cc(C)c(CN2CCC(n3nccc3NC(=O)CCOc3ccccc3)CC2)cc1C	none
CCN1C(=O)[C@H]2[C@H]3CN=C(SCc4ccc(Cl)cc4)N3[C@@](CC)(C(=O)OC)[C@H]2C1=O	none (no result: SKKanGAS inh, NLRP3 yeast inh)
CC(C)N=C1NN=C(c2ccc(Cl)c(Cl)c2)CS1	tim10-1 inh 48 | tim10-1 confirm inactive
O=C1Nc2cc(C(=O)N3CCN(c4ccccn4)CC3)ccc2S/C1=C\c1ccccc1	SKKanGAS inh 53, tim10-1 inh 42 | tim10-1 confirm inactive
Nc1ccc(SC(F)(F)F)cc1C(=O)c1ccccc1	tim10-1 inh 50 | tim10-1 confirm inactive
Cc1c(C(=O)NC2CC2)oc2ccc(S(=O)(=O)N3CCCCCC3)cc12	tim10-1 inh 49 (no result: PfHsp90 yeast 2) | tim10-1 confirm 38
O=C1CC(Sc2cccs2)C(=O)N1c1ccccc1 (centres undefined)	tim10-1 inh 42 | tim10-1 confirm 40
CCOC(=O)c1cc(CC)sc1NC(=O)c1ccc2c(c1)OCCO2	tim10-1 inh 41.3 | tim10-1 confirm inactive
CC(C)(C)c1ccc(S(=O)(=O)CC(O)CSc2nc3c(cc2C#N)CCCC3)cc1 (centres undefined)	tim10-1 inh 40 | tim10-1 confirm inactive
COC(=O)COc1ccc(S(=O)(=O)N2CCN(c3ccccc3F)CC2)cc1C	tim10-1 inh 41.3 | tim10-1 confirm 30.9
COC(=O)c1c(NC(NC(=O)C(C)C)C(Cl)(Cl)Cl)sc2c1CCC2 (centres undefined)	tim10-1 inh 44 | tim10-1 confirm inactive
